Laboratory results reported in PubChem BioAssay AID1030 (National Center for Advancing Translational Sciences (NCATS), 2008).
Among all 220,000 compounds or so, about 16,000 (7.3%) were called active. Roughly 25% stayed inconclusive and do not appear here. Calls come from the whole dose curve; as a rule, active = well fitted inhibition curve with a large enough effect (not every such curve was filed as active); inconclusive = small, poorly fitted or top-dose-only effect, or another doubt; inactive = no such curve, though single readings can be large or run the other way. The full list was thinned out, with actives kept by preference.

molecular target: Aldehyde dehydrogenase 1A1 (Homo sapiens) (UniProt P00352); test: qHTS Assay for Inhibitors of Aldehyde Dehydrogenase 1 (ALDH1A1); conditions: Purified ALDH1A1, NADH fluorescence, propionaldehyde substrate; series mostly up to 75.3 µM; activity, negative = inhibition: at the top concentration;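 for activity, negative = inhibition: plate controls were no enzyme wells and a reference inhibitor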
Potency is the fitted concentration of half-maximal effect.

Aldehyde dehydrogenase 1A1 (Homo sapiens), sequence (P00352 whole entry, looked up): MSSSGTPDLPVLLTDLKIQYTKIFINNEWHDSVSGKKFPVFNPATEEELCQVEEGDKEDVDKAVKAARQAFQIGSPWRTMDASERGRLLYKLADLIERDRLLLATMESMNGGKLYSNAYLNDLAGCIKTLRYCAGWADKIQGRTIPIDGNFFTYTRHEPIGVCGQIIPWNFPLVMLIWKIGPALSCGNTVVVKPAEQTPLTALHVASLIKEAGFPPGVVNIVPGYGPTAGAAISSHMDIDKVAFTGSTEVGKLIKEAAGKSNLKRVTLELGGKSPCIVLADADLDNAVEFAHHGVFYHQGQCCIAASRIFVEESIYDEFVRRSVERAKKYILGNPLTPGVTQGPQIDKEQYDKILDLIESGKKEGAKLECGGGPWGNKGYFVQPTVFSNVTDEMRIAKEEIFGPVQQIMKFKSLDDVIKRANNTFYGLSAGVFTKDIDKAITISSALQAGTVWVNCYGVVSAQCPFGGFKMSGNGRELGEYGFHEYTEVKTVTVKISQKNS

activity, negative = inhibition, inactive:
COC(=O)CCCC1=CC2=CC(=O)C(C)(OC(=O)c3cccs3)C(=O)C2=CN1c1ccc(CO)cc1 (stereo unspecified) 3.06% [at 13.5 µM], CCc1nnc(NC(=O)CCN(c2ccc(C)cc2)S(=O)(=O)c2ccccc2)s1 -0.208%, CCn1c(SCc2cc(=O)n3ccsc3n2)nc2ccccc21 9.12%, CC[N+]1(CC)CC2=Cc3ccccc3CC2C1 (stereo unspecified) 8.47%, COc1ccc(CCn2c(NCCCN3CCOCC3)nc3c2c(=O)[nH]c(=O)n3C)cc1 3.52%, COCc1cc(=O)[nH]c(-c2ccc(C(F)(F)F)cc2)n1 0.201%, CCn1nc(C)c(CN2CCN(Cc3ccc(OC)c(C)c3C)C(CCO)C2)c1C (stereo unspecified) -0.693%, COC(=O)C1=C(C(=O)OC)[C@@H]2N(C)c3ccccc3[C@@]23C[C@@H](C(=O)OC)N(C(C)=O)C3=N1 3.72% [at 13.5 µM], CCCCc1ccc(NC(=S)NCCCN2CCOCC2)cc1 -12.3%, Fc1ccccc1COc1ccccc1CNCc1ccncc1 8.32%, O=S(=O)(NC1CC1)c1ccc2c3c(cccc13)CC2 -5.31%, COC(=O)CN(C(=S)Nc1ccc(Cl)cc1)C1CC(=O)N(c2ccc(OC)cc2)C1=O (stereo unspecified) 14.5%, CN(Cc1cc2cc(F)ccc2[nH]1)Cc1nc(-c2cnccn2)no1 -3.79%, CC(OC(=O)c1ccccc1OCc1ccc(Cl)cc1)C(N)=O (stereo unspecified) 2.06%, COc1ccc(CN(C(=O)c2cccs2)c2nccs2)cc1OC 2.43%, CC(NC(=O)C(=O)N/N=C/c1ccc(Cl)cc1)c1ccccc1 (stereo unspecified) -4.56%, CC1(C)CC(N(Cc2ccccc2)C(=O)Cc2ccccc2)CCO1 (stereo unspecified) 8.75%, CCc1c(SCCC(=O)O)nc2ccccc2c1C -7.58%, Cc1c(Cl)cccc1NC(=S)NCc1ccc2c(c1)OCO2 -14.2%, O=C(CSc1nnc(-c2ccncc2)n1C1CCCCC1)Nc1ccccc1 1.01%, Cc1ccc(C)c(NC(=O)CCC(=O)N/N=C2/CC(=O)CC(C)(C)C2)c1 -0.74%, Cn1c(SCC(=O)NC2CCCCC2)nnc1-c1ccc(N)cc1 4.84%, Cc1cccc(-n2cc(CN3CCN(C(=O)c4ncn[nH]4)CC3)c(-c3cccc(F)c3)n2)c1 8.62%, Cc1nn(C)c(C)c1CN(C(=O)CCc1nnc(Cc2c[nH]c3ccccc23)o1)C(C)C 17%, C[C@H](NC(=O)c1ccccc1Cl)C(=O)OCCOc1cccc(Cl)c1 4.04%, CCOC(=O)c1c(NC(C)=O)sc2c(O)c(Br)ccc12 -12.2%, CN1CCC(=NNC(=O)CN(c2cccc(Cl)c2)S(C)(=O)=O)CC1 10.8%, O=C(CN1CCOCC1)Nc1cc(Cl)ccc1Cl -0.628%, Cc1cn(C2OC[C@@H](O)[C@@H]2CO)c(=O)[nH]c1=O (stereo partly specified) 9.87%, CCn1cnc2scc(-c3ccc(C)c(C)c3)c2c1=O -6.88%, CC1(C)CCCC2=C1CC1C(=O)N(c3ccccc3)C(=O)C1C2 (stereo unspecified) -2.61%, Cc1c(C(=O)O)nnn1-c1nonc1N 3.6%, Cc1nn(Cc2ccc(Cl)cc2)c(Cl)c1/C=N/NC(=O)c1cccnc1 1.63%, CC(C)(C)c1ccc(/C=C/C(=O)NC2CCS(=O)(=O)C2)cc1 (stereo unspecified) -11.6%, O=C(CN1CCOCC1)Nc1c(Cl)cc(Cl)cc1Cl 9.81%, CN(C(=O)CSc1nnc(-c2c[nH]c3ccccc23)o1)C1CCS(=O)(=O)C1 (stereo unspecified) -2.95%, O=C(NCc1ccccn1)c1cc(Br)ccc1Cl 3.58%, CN1CCN(CCC(=O)N/N=C/C=C2\N(C)c3ccccc3C2(C)C)CC1 3.13%, CC1CCC2(CC1)NC(=O)N(Cc1nnc(-c3cccs3)o1)C2=O (stereo unspecified) -3.25%, COc1cc(/C=N/O)ccc1OCc1ccc([N+](=O)[O-])cc1 1.92%, COc1ccc(C(CCNCc2ccccc2F)c2ccc(F)cc2)cc1 (stereo unspecified) -5.1%, COc1ccc(S(=O)(=O)N(C)CC(=O)N2CCCC2)cc1Cl -3.37%, CCN(C(=O)COC(=O)c1c(NC(C)=O)sc(C)c1C)C1CCS(=O)(=O)C1 (stereo unspecified) -13.5%, CCCCN(C)C(=O)c1ccc2c(c1)N(CC)C(=O)c1ccccc1S2(=O)=O 8.84%, Cc1ccc(NC(=O)CN2CCC(C(N)=O)CC2)cc1[N+](=O)[O-] 10.7%, Cc1[nH]c2ccccc2c1-c1ccc(Cl)nn1 -5.07%, Cc1cccc(C(=O)OC(C)CN2CCN(C)CC2)c1 (stereo unspecified) 3.82%, Oc1ccccc1C=NC1CCCCC1N=Cc1ccccc1O (stereo unspecified) 11%, CCCCC(=O)NCc1ccc(F)cc1 14.5%, CC(C)N(C(=O)c1ccc(-c2ccccc2F)cc1)C(C)C -6.51%, Cc1cccc(C(=O)OCC(=O)NCC(C)C)c1O 4.6%, CSc1ccc(CN(C)CC(=O)NCc2ccc(F)cc2)cc1 -7.51%, N#CC1=C(SCc2ccc(C#N)cc2)N=C(N)C(c2nc(-c3ccccc3)cs2)C12CCCCC2 (stereo unspecified) 5.56%, Cc1ccc(NC(=O)C2CCCN(S(=O)(=O)c3c(C)noc3C)C2)c(C)c1 (stereo unspecified) 8.3%, CC(=O)Nc1ccc(C(=O)OCC(=O)Nc2ccc([N+](=O)[O-])cc2C(F)(F)F)cc1 -0.0444%, Cc1ccc(Cl)cc1NC(=O)c1ccccn1 3.34%, O=C(NCC1COc2ccccc2O1)C1(c2ccccc2)CCCC1 (stereo unspecified) -5.04%, [O-][n+]1c2c(nn1-c1ccc(Cl)c(Cl)c1)-c1nonc1CC2 12.6%, COC(=O)c1cc(C(=O)CSc2nc(C)cc(C)n2)ccc1O -7.96%, O=C(Nc1ccc([N+](=O)[O-])cc1)C1(c2ccccc2)CCOCC1 4.59%, N/C(=N\OC(=O)COc1ccc([N+](=O)[O-])cc1)c1ccc(Br)cc1 5.49%, COc1ccc(NC(=O)c2ccc(OC)cc2)cc1 -2.23%, O=C(Cn1c(=S)nc2ccccn21)N1CCc2ccccc2C1 -9.63%, OC(COc1ccccc1)Cn1cc(Br)cn1 (stereo unspecified) 2.81%, Cc1cnc(NC(=O)CSc2nnc(-c3ccccc3)n2Cc2ccccc2)s1 -1.75%, COC(=O)CCCC1=CC2=CC(=O)C(C)(OC(=O)c3cccs3)C(=O)C2=CN1CC(C)C (stereo unspecified) -2.57% [at 13.5 µM], O=C(NNS(=O)(=O)c1ccccc1C(F)(F)F)c1cc2ncc(C(F)(F)F)cc2s1 6.32%, C[N+]1(CC(O)COc2ccccc2)CCN(C(=O)c2ccc([N+](=O)[O-])cc2)CC1 (stereo unspecified) 9.82%, OCCNCc1cccc(OCc2ccccc2Cl)c1 6.58%, Cc1ccnc(NC(=O)c2ccco2)n1 -4.29%, O=C(/C=C/c1cc2c(cc1Br)OCO2)NCc1ccc(Cl)cc1 -10.2%, CCOC(=O)c1ccc(NC(=S)N2CCCC2)cc1 -15.1%, Cc1ccc(C(=O)NCC(=O)O)cc1S(=O)(=O)N1CCCCC1 2.98%, CCOC(=O)C(C)Sc1nnc(CSc2nc3nc(C)cc(C)n3n2)o1 (stereo unspecified) 12.7%, COc1cc(C(=O)OCc2ccc([N+](=O)[O-])cc2)cc(OC)c1OC 7.71%, O=c1cc(N2CCCCC2)c(-c2ccccc2)nn1Cc1cccc(F)c1 -6.56%, COC(=O)CCC(=O)N1CCCC(CO)(Cc2ccccc2)C1 (stereo unspecified) 1.8%, Nc1ccc(SCCN2C(=O)c3ccccc3C2=O)cc1 1.44%, COc1ccc(C(=O)N2CCC(C(=O)Nc3ccc(C)cc3)CC2)cc1 -1.59%, C=CCNC(=O)COC(=O)CNC(=O)c1cc(Cl)cc([N+](=O)[O-])c1 -7.54%, O=C(COC(=O)c1ccc(Cl)nc1)NCc1ccc2c(c1)OCO2 0.469%, COc1ccc(/C(N)=N/OC(=O)CCCc2ccccc2)cc1 9.4%

Potency, active:
COc1ccc([C@H]2[C@H](C(C)=O)N3N=Cc4ccccc4C3C23C(=O)OC(C)(C)OC3=O)cc1 (stereo partly specified) 10 µM, O=S(=O)(NCC1CCCO1)c1cnc(Cl)c(Cl)c1 (stereo unspecified) 3.55 µM, O=C(CN1C(=O)COc2ccccc21)Nc1ccc(F)cc1 22.4 µM, CC(C)C(=O)Nc1cccc(NC(=S)NC(=O)C(c2ccccc2)c2ccccc2)c1 25.1 µM, CCC(=O)Nc1cccc(NC(=O)CSc2nnnn2C2CCCC2)c1 12.6 µM, CC(C)CCC(C)NC(=O)c1ccc2nccnc2c1 (stereo unspecified) 20 µM, COc1cc(/C=N/Nc2ccc(C)cc2)cc(Br)c1O 25.1 µM, C=CCOC(=O)C1=C[C@@H](c2ccccc2)C[C@@H](OCc2ccc(CO)cc2)O1 10 µM, S=C(NNC(=S)NC1CC2CCC1C2)NC1CC2C=CC1C2 (stereo unspecified) 20 µM, CCCn1c(SCC(=O)c2ccc3c(c2)OCCO3)nnc1C(C)C 20 µM, CNc1ccc(SC#N)cc1 8.91 µM, CCOC(=O)N1CCN(CC(=O)Nc2cc(C)nn2-c2nc3ccccc3s2)CC1 15.8 µM, O=[N+]([O-])c1ccc2c(c1)C(N1CCOCC1)/C(=C/C1(O)CCCCC1)O2 (stereo unspecified) 10 µM, COC(=O)CNC(=O)c1ccc2c(c1)S(=O)(=O)c1ccccc1C2=O 11.2 µM, CCn1c(Cc2cccs2)nnc1SCC(=O)c1ccc(C)cc1 22.4 µM, Cc1cccc(N2C(=O)SC(SC(=Nc3ccccc3)Nc3ccccc3)C2=O)c1 (stereo unspecified) 15.8 µM, O=C(Nc1cc(Cl)cc(Cl)c1)C(NCCCO)c1ccccc1 (stereo unspecified) 1.26 µM, Fc1ccc(Cn2nnnc2C(c2cccs2)N2CCCCCC2)cc1 (stereo unspecified) 7.94 µM, Clc1ccccc1CSc1nnc(-c2ccco2)c(-c2ccco2)n1 10 µM, Nc1ccccc1Sc1cc(Cl)nnc1Cl 25.1 µM, CCOC(=O)c1cc2c(nc1NC(=S)Nc1ccccc1)CC(C)(CC)OC2 (stereo unspecified) 12.6 µM, CCn1cc(C(=O)N2CCN(Cc3ccc4c(c3)OCO4)CC2)c2cc(OC)c(OC)cc2c1=O 2.24 µM, C=CCN(CC=C)S(=O)(=O)c1ccc(C(=O)Nc2sc3c(c2C(N)=O)CCCCC3)cc1 3.16 µM

Potency, inactive:
Cc1ccc(S(=O)(=O)N(C)c2ccc(OCC(=O)NC3=NCCS3)cc2)cc1
